# Unmarked numbers belong to inactive results. Inconclusive results are not listed. A call without a number means that no potency is given here. Activity calls are given as the source filed them. Unless noted, the call rests on the fitted dose curve.
# Key:
# [1] = target: Thyrotropin receptor (Homo sapiens) (UniProt P16473); test: qHTS assay to identify small molecule agonists of the thyroid stimulating hormone receptor (TSHR) signaling pathway (AID 1224843); further: nearly all actives have a fitted effect of over 45% in size
# Procedure, shortened: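 HEK293/TSHR, 800 cells/well; cpd 30 min RT; add cAMP-d2 + anti-cAMP-cryptate, 1 h RT; fluorescence read on plate reader. 15-pt titration, n=3.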
# [2] = qHTS assay to identify small molecule agonists of the hypoxia (HIF-1) signaling pathway - cell viability counter screen (AID 1224844); further: nearly all actives have a fitted effect of over 50% in size; further: potency means the concentration at half of the fitted maximal effect
# Procedure, shortened: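 Same wells as the HIF-1 reporter screen; ME-180 cells carrying HRE-bla, 17 hr treatment at 37C; CellTiter-Glo luminescence read after 30 min at room temperature.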
# [3] = qHTS assay to identify small molecule agonists of the hypoxia (HIF-1) signaling pathway (AID 1224846; active means well fitted activation curve with a large enough effect in the signal ratio in the repeat runs, not every such curve was filed as active; the % refers to the signal ratio)
# Procedure, shortened: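 In ME-180 cells bearing an HRE-bla construct, 17 h treatment with DMSO-dissolved compounds at 37C was followed by CCF4-AM loading to quantify reporter induction.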
# [4] = qHTS assay to identify small molecule agonists of H2AX - cell viability counter screen (AID 1224847); further: top concentration of the series differs between compounds; nearly all actives have a fitted effect of over 30% in size
# Procedure, shortened: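 Cells plated first: CHO-K1, 1000 per well in 10% FBS medium, incubated overnight at 37C. Then 15-point compound titration added (final DMSO 0.76%) for 3 hr. Finally CellTiter-Glo added and luminescence read.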
# [5] = qHTS assay to identify small molecule antagonists of the estrogen related receptor (ERR) signaling pathway from Tox21 library (AID 1224848; active means well fitted curve in the direction sought with a large enough effect in the repeat runs; an effect the other way counts as inactive or inconclusive; further: nearly all actives have a fitted effect of over 50% in size)
# Procedure, shortened: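 Compounds dissolved in DMSO are pin-transferred onto ERR reporter cells (2,000 per well) that have settled for 6 h at 37 C. Plates then incubate 18 h at 37 C before ONE-Glo luciferase reagent and a luminescence read 30 min later.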
# [6] = qHTS assay to identify small molecule agonists of the estrogen related receptor (ERR) signaling pathway from Tox21 library (AID 1224849); conditions: ERR reporter cell line, ONE-Glo luciferase, 18 h; at 92.4 µM (top of the series) unless noted; further: nearly all actives have a fitted effect of over 15% in size
# Procedure, shortened: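 Reporter cells (ERR, NTP source) treated with Tox21 10K compounds 18 h, 37 C. Readout: ONE-Glo luminescence, 30 min RT.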
# [7] = qHTS RealTime-Glo MT Cell Viability Assay in HEK293 cells - 32 hour (AID 1224868; active means well fitted curve in the direction sought with a large enough effect in the repeat runs; an effect the other way counts as inactive or inconclusive; further: top concentration of the series differs between compounds; nearly all actives have a fitted effect of over 50% in size)
# Procedure, shortened: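 Homogeneous bioluminescent viability format in HEK293 cells (600 cells/well). Following 5 h at 37 C/5% CO2, 23 nL compound was pintooled; the signal was measured repeatedly during 40 h incubation.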
# [8] = A CellTox Green Cytotoxicity Assay to monitor cytotoxicity in HEK293 cells - 0 hour (AID 1224869; active means well fitted curve in the direction sought with a large enough effect in the repeat runs; an effect the other way counts as inactive or inconclusive; further: nearly all actives have a fitted effect of over 50% in size)
# Procedure, shortened: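 Homogeneous no-lysis format: HEK293 cell suspension mixed with CellTox Green reagent, seeded, incubated 5 h at 37 C/5% CO2, then dosed by pintool with compound in DMSO.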
# [9] = qHTS RealTime-Glo MT Cell Viability Assay in HepG2 cells - 24 hour (AID 1224867; active means well fitted curve in the direction sought with a large enough effect in the repeat runs; an effect the other way counts as inactive or inconclusive; further: nearly all actives have a fitted effect of over 50% in size)
# Procedure, shortened: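 Cell number in HepG2 cultures estimated from NanoLuc luminescence generated by metabolic reduction of a prosubstrate by living cells. The homogeneous, nonlytic format allowed repeated reads at 0, 8, 16, 24, 32 and 40 h of compound exposure.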
# [10] = qHTS assay to identify small molecule agonists of H2AX (AID 1224845; active means well fitted activation curve with a large enough effect in the signal ratio in the repeat runs, not every such curve was filed as active; the % refers to the signal ratio)
# Procedure, shortened: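 Wild-type CHO-K1 cells, plated overnight, exposed 3hr at 37C to 15 concentrations (0.76% DMSO final). Lysed, then HTRF anti-pH2AX (S139) cryptate and anti-H2AX-d2 antibodies, 24 hr room temperature; 665/620 nm emission read.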
# Thyrotropin receptor (Homo sapiens), sequence (P16473 whole entry, looked up): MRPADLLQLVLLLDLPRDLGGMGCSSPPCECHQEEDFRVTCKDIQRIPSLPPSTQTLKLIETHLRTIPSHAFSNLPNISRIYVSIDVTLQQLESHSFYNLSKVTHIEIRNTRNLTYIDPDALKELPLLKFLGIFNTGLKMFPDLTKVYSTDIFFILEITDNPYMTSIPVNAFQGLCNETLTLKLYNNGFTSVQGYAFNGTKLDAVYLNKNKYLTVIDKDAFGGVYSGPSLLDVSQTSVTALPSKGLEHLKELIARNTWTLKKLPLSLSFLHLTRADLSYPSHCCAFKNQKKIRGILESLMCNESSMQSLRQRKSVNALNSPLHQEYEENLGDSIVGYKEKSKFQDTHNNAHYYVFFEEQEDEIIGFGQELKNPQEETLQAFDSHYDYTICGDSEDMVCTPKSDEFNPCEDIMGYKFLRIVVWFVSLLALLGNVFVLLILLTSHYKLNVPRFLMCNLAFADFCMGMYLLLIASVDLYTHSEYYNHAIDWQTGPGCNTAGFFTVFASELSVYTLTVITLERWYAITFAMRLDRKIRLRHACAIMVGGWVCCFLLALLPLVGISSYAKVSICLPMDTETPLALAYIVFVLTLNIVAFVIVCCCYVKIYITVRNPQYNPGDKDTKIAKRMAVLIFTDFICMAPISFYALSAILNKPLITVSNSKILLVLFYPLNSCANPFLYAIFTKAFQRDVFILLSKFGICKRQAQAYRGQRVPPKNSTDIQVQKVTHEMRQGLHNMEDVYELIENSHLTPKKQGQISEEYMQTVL
smiles,measurement,setting,value
CC(C)(C)C(=O)/C=C/c1ccc(Cl)cc1,outcome,[1],inactive
same,Potency,[2],inactive
same,outcome,[3],inactive
same,Potency,[4],inactive
same,Potency,[5],inactive
same,"activity change, positive = activation",[6],1.54%
same,Potency,[7],inactive
same,Potency,[8],inactive
CC(C)[N+](C)(C)CC(O)COc1cccc2ccccc12 (stereo unspecified),outcome,[1],inactive
same,Potency,[2],inactive
same,outcome,[3],inactive
same,Potency,[4],inactive
same,outcome,[9],inactive
same,Potency,[7],inactive
same,Potency,[8],inactive
O=C(O)CCNC(=O)c1ccc(N=Nc2ccc(O)c(C(=O)O)c2)cc1,outcome,[1],inactive
same,Potency,[2],inactive
same,outcome,[3],inactive
same,Potency,[4],inactive
same,outcome,[9],inactive
same,Potency,[7],inactive
same,Potency,[8],inactive
C[C@H](O)C(=O)Nc1c(I)c(C(=O)NC(CO)CO)c(I)c(C(=O)NC(CO)CO)c1I,outcome,[1],inactive
same,Potency,[2],inactive
same,outcome,[10],inactive
same,Potency,[4],inactive
same,outcome,[9],inactive
same,Potency,[7],inactive
same,Potency,[8],inactive
CN(C)CCOC(c1ccc(Cl)cc1)c1ccccn1 (stereo unspecified),outcome,[1],inactive
same,Potency,[2],inactive
same,outcome,[10],inactive
same,Potency,[4],inactive
same,outcome,[9],inactive
same,Potency,[7],inactive
same,Potency,[8],inactive
CC(C)(C)N(CCO)CCO,outcome,[1],inactive
same,Potency,[2],inactive
same,outcome,[3],inactive
same,Potency,[4],inactive
same,outcome,[9],inactive
same,Potency,[7],inactive
same,Potency,[8],inactive
O=C(O)c1ccccc1S,outcome,[1],inactive
same,Potency,[2],inactive
same,outcome,[10],inactive
same,outcome,[9],inactive
same,Potency,[7],inactive
same,Potency,[8],inactive
CC1(C)SC(C)(C)SC(C)(C)S1,outcome,[1],inactive
same,Potency,[2],inactive
same,outcome,[3],inactive
same,Potency,[4],inactive
same,Potency,[5],inactive
same,"activity change, positive = activation",[6],-8.06%
same,outcome,[9],inactive
same,Potency,[8],inactive
CCn1cc(C(=O)O)c(=O)c2cc(F)c(N3CCN(C)CC3)cc21,activation,[1],-0.535% [at 19 µM]
same,"activity change, negative = cytotoxicity",[2],-1.72% [at 15.8 µM]
same,activation,[3],-0.496% [at 15.8 µM]
same,"activity change, negative = cytotoxicity",[4],-2.01% [at 31.6 µM]
same,"activity change, negative = cytotoxicity",[9],0.0471% [at 15.8 µM]
same,"activity change, negative = cytotoxic",[7],4.88% [at 15.8 µM]
same,cytotoxicity,[8],-2.39% [at 15.8 µM]
Nc1cc(N)cc(C(=O)O)c1,outcome,[1],inactive
same,Potency,[2],inactive
same,outcome,[3],inactive
same,Potency,[4],inactive
same,outcome,[9],inactive
same,Potency,[7],inactive
same,Potency,[8],inactive
NS(=O)(=O)c1cc2c(cc1Cl)NC(CSCc1ccccc1)=NS2(=O)=O,outcome,[1],inactive
same,Potency,[2],inactive
same,outcome,[10],inactive
same,Potency,[4],inactive
same,outcome,[9],inactive
same,Potency,[7],inactive
same,Potency,[8],inactive
C=CCSCC1Nc2cc(Cl)c(S(N)(=O)=O)cc2S(=O)(=O)N1 (stereo unspecified),outcome,[1],inactive
same,Potency,[2],inactive
same,outcome,[3],inactive
same,Potency,[4],inactive
same,outcome,[9],inactive
same,Potency,[7],inactive
same,Potency,[8],inactive
CSc1ccc(C=O)cc1,outcome,[1],inactive
same,Potency,[2],inactive
same,outcome,[10],inactive
same,Potency,[4],inactive
same,outcome,[9],inactive
same,Potency,[7],inactive
same,Potency,[8],inactive
NCCNC(=O)c1ccc(Cl)cn1,outcome,[1],inactive
same,Potency,[2],inactive
same,outcome,[3],inactive
same,Potency,[4],inactive
same,Potency,[5],inactive
same,"activity change, positive = activation",[6],-0.271% [at 42.5 µM]
same,Potency,[7],inactive
same,Potency,[8],inactive
CCCC(=O)O[C@]1(C(=O)CCl)[C@@H](C)C[C@H]2[C@@H]3CCC4=CC(=O)C=C[C@]4(C)[C@@]3(F)C(=O)C[C@@]21C,outcome,[1],inactive
same,Potency,[2],inactive
same,outcome,[10],inactive
same,Potency,[4],inactive
same,outcome,[9],inactive
same,Potency,[7],inactive
same,Potency,[8],inactive
N[C@@H](CS)C(=O)O,outcome,[1],inactive
same,Potency,[2],inactive
same,outcome,[3],inactive
same,Potency,[4],inactive
same,outcome,[9],inactive
same,Potency,[7],inactive
same,Potency,[8],inactive
Nc1cc(C(Cl)=C(Cl)Cl)c(S(N)(=O)=O)cc1S(N)(=O)=O,outcome,[1],inactive
same,Potency,[2],inactive
same,outcome,[10],inactive
same,Potency,[4],inactive
same,outcome,[9],inactive
same,Potency,[7],inactive
same,Potency,[8],inactive
CC(C)c1ccc2oc3nc(N)c(C(=O)O)cc3c(=O)c2c1,outcome,[1],inactive
same,Potency,[2],inactive
same,outcome,[3],inactive
same,Potency,[4],inactive
same,Potency,[5],inactive
same,"activity change, positive = activation",[6],105% [at 42.5 µM] (active)
same,outcome,[9],inactive
same,Potency,[7],inactive
same,Potency,[8],inactive
CCN1CCCC1CNC(=O)c1cc(S(N)(=O)=O)ccc1OC (stereo unspecified),outcome,[1],inactive
same,Potency,[2],17.4 µM (active)
same,outcome,[10],inactive
same,Potency,[4],inactive
same,outcome,[9],inactive
same,Potency,[8],inactive
O=C(O)c1ccc[n+]([O-])c1,outcome,[1],inactive
same,Potency,[2],inactive
same,outcome,[3],inactive
same,Potency,[4],inactive
same,outcome,[9],inactive
same,Potency,[7],inactive
same,Potency,[8],inactive
CCCOc1ccccc1-c1nc2n[nH]nc2c(=O)[nH]1,outcome,[1],inactive
same,Potency,[2],inactive
same,outcome,[10],inactive
same,outcome,[9],inactive
same,Potency,[8],inactive
O=C(O)C(O)[C@H](O)[C@@H](O)[C@H](O)[C@H](O)CO (stereo partly specified),outcome,[1],inactive
same,Potency,[2],inactive
same,outcome,[3],inactive
same,Potency,[4],inactive
same,"activity change, positive = activation",[6],-30.1%
same,outcome,[9],inactive
same,Potency,[8],inactive
NS(=O)(=O)c1cc(C2(O)NC(=O)c3ccccc32)ccc1Cl (stereo unspecified),outcome,[1],inactive
same,Potency,[2],inactive
same,outcome,[10],inactive
same,Potency,[4],inactive
same,outcome,[9],inactive
same,Potency,[7],inactive
same,Potency,[8],inactive
CC(C)[C@H](N)C(=O)OCCOCn1cnc2c(=O)[nH]c(N)nc21,outcome,[1],inactive
same,Potency,[2],inactive
same,outcome,[3],inactive
same,Potency,[4],inactive
same,outcome,[9],inactive
same,Potency,[7],inactive
same,Potency,[8],inactive
CCN1CCN(c2cc3c(cc2F)c(=O)c(C(=O)O)cn3C2CC2)CC1,outcome,[1],inactive
same,Potency,[2],inactive
same,outcome,[10],inactive
same,Potency,[4],inactive
same,outcome,[9],inactive
same,Potency,[7],inactive
same,Potency,[8],inactive

# — PubChem BioAssay (Tox21)
